# HT1080 IDH1KD tx = qHTS for induction of synthetic lethality in tumor cells producing 2HG: qHTS for the HT-1080-IDH1KD cell line; HT-1080 IDH1 knockdown viability, ATP luminescence, 48 h; Potency, µM (series often up to 46.1 µM), without a hit: at the highest dose activity, negative = toxicity, actives largely listed as cytotoxic; 2% of 360,000 active;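 further: potency means the concentration at half of the fitted maximal effect; 0% = DMSO wells and -100% = cell-free medium wells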
#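 IDH1KD HT-1080 cells, 750/well, RPMI + 5% FBS; compound pinned after 2 h settling; 48 h, 37 °C; CellTiter-Glo luminescence; % activity normalised to DMSO and no-cell wells; curves fitted, classed by r2 and efficacy.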
# uPA surface inh = qHTS for Inhibitors of Cell Surface uPA Generation. Potency, µM (highest dose often 38.3 µM), for the others: at the top dose activity change, negative = inhibition, actives largely listed as inhibitors. cell surface uPA generation assay, qHTS. 0.31% of 330,000 active; active means well fitted inhibition curve with a large enough effect; inconclusive means small, poorly fitted or top-dose-only effect; inactive means no such curve, though single readings can be large or run the other way; tested in mouse RAW 264.7 cells; further: potency means the concentration at half of the fitted maximal effect; nearly all actives have a fitted effect of over 55% in size
# DT40 TDP1 no CPT = qHTS for Inhibitors of human tyrosyl-DNA phosphodiesterase 1 (TDP1): qHTS in cells in absence of CPT | DT40 Tdp1-/- hTDP1 cells, no CPT, ATP luminescence, 48 h | Potency, µM (series often up to 46.2 µM), for the others: at the top dose activity change, negative = growth inhibition, usual class: inhibitors | 15% of 420,000 active; further: potency means the concentration at half of the fitted maximal effect; nearly all actives have a fitted effect of over 55% in size
#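 No-CPT arm: Tdp1-/-;hTDP1 DT40 cells (400/well) plus compounds, incubated ≥48 hr at 37 °C. Readout CellTiter-Glo luminescence.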
# IL-1B inflam inh = qHTS for Inhibitors of Inflammasome Signaling: IL-1-beta AlphaLISA Primary Screen | AID 743279, 2014 | 4.7% of 360,000 active | activity change, % at 57.5 µM | THP-1 LPS/ATP IL-1B secretion, AlphaLISA, 16 h; hits give low values; in the data active means activity change below about -50%; inconclusive means mostly about -30% to -49%
#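 Secreted IL-1B measured by AlphaLISA bead assay after 16 h compound exposure of THP-1 cells; compounds (final up to 57.5 uM) added 1 h before LPS (250 ng/mL) and ATP (1.25 mM) stimulation; lower signal means less secretion.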
# DT40 TDP1 CPT = qHTS for Inhibitors of human tyrosyl-DNA phosphodiesterase 1 (TDP1): qHTS in cells in presence of CPT; AID 686979, 2013; 12% of 420,000 active; chicken DT40 Tdp1-/-;hTDP1 cells + 20 nM CPT, ATP luminescence, 48 h; Potency, µM (series often up to 46.2 µM), for the others: top-dose activity change, negative = growth inhibition, most hits filed as inhibitors; further: potency means the concentration at half of the fitted maximal effect; nearly all actives have a fitted effect of over 55% in size
#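 Cell growth measured by CellTiter-Glo luminescence after a minimum 48 h, 37 C compound exposure with 20 nM CPT in Tdp1-knockout DT40 cells stably expressing hTDP1, seeded 400/well; qHTS titration format.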
# HT1080-NT tox = qHTS for induction of synthetic lethality in tumor cells producing 2HG: qHTS for the HT-1080-NT fibrosarcoma cell line; HT-1080-NT fibrosarcoma viability, CellTiter-Glo ATP luminescence, 48 h; 1.6% of 360,000 active; Potency, µM (highest dose often 46.1 µM), for inactives: at the highest dose activity, negative = less viability, actives largely listed as cytotoxic;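 further: NT is the 2HG producing partner of a matched IDH1 knockdown line; potency means the concentration at half of the fitted maximal effect; 0% = DMSO-treated cells and -100% = media-only wells without cells; nearly all actives have a fitted effect of over 55% in size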
#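 Toxicity toward the 2HG-producing NT line was scored as %Activity, normalised to DMSO and no-cell wells, from CellTiter-Glo luminescence after 48 hours' treatment.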
# * = called active by the depositor; ? = inconclusive; nt = no result shown; [ ] = remark or other dose. An excerpt weighted towards active compounds, which were near 19% of everything screened. Unless noted, the call rests on the fitted dose curve; in most records, active means well fitted curve in the direction sought with a large enough effect; inconclusive means small, poorly fitted or top-dose-only effect, or another doubt; inactive means no such curve, though single readings can be large; an effect the other way counts as inactive or inconclusive. Unless noted, on the % scale 0 is the no-effect control and ±100 the full control effect.
SMILES,HT1080 IDH1KD tx,uPA surface inh,DT40 TDP1 no CPT,IL-1B inflam inh,DT40 TDP1 CPT,HT1080-NT tox
Cc1onc(-c2ccccc2)c1CNS(=O)(=O)c1ccccc1[N+](=O)[O-],-15.1%,-6.2%,?,12.5,0.3%,-0.1%
CN(C(=O)CSc1nc2ccccc2n1CC(=O)N(C)c1ccc(F)cc1)c1ccccc1,nt,nt,20.6µM*,nt,18.4µM*,nt
CC1(C(=O)O)CCN1C(=O)c1ccccc1F (configuration not stated),12.8%,nt,-7.0%,14.7,0.6%,3.6%
CCCCCCc1c(C)c2ccc(OCC(=O)N[C@@H](Cc3ccccc3)C(=O)O)cc2oc1=O,-9.3%,9.5%,-12.4%,9.4,-21.2%,-6.6%
COc1ccc([C@H]2/C=C\CN(S(C)(=O)=O)[C@@H](C)C(=O)N2Cc2ccc(F)cc2)cc1,-9.6%,-4.9%,-11.4%,25.4,-29.3%,-4.4%
Cc1sc2ncn(CC(=O)NCC(=O)N3CCN(c4ccc(F)cc4)CC3)c(=O)c2c1C,-9.8%,0.2%,-29.8%,9.6,-15.6%,2.9%
CC(C)(C)OC(=O)N1CCC(c2c(C(=O)N3CCN(c4ccccn4)CC3)cnn2-c2cccc(F)c2)CC1,nt,nt,16.4µM*,nt,18.4µM*,nt
O=C(O)c1c(C(=O)O)c2ccccc2[nH]c1=O,nt,nt,-8.6%[9.04 µM],nt,-18.4%[9.04 µM],nt
Cc1cc(-c2nnc3n2CCCCC3)c(C)n1-c1ccccc1,0.5%,-5.9%,16.4µM*,?,?,1.6%
Cc1ccc(N=Nc2c(C)[nH]n(C(N)=S)c2=O)cc1,-3.7%,-5.2%,?,8.8,-16.1%,-20.4%
COc1cc(/C=C/C(=O)O)cc(S(=O)(=O)NCCO)c1OC,17.3%,7.6%,-1.3%,7.2,4.0%,18.1%
CC(C)C(=O)N1CCN(c2ccc(NC(=O)c3ccc4c(c3)OCCO4)cc2Cl)CC1,?,nt,23.1µM*,-97.0*,?,?
Cc1cc(Br)ccc1NC(=O)CNC(=O)CN(C)C1CCS(=O)(=O)C1 (configuration not stated),21.2%,-2.3%,5.0%,-8.4,24.3%,10.9%
COc1ccccc1Nc1nc(-c2sc(NC(=O)CC(C)C)nc2C)cs1,-26.7%,-6.0%,?,4.9,?,?
O=C(CC(O)(CC(=O)OCc1ccccc1)C(=O)OCc1ccccc1)OCc1ccccc1,-3.1%,-0.8%,?,-54.9*,-11.3%,-18.6%
N=c1oc2ccc3ccccc3c2cc1-c1nc(-c2ccccc2)cs1,19.2%,-0.6%,?,22.4,?,25.7%
COc1ccc(CNC(=O)C[C@@H]2C=C[C@@H](NS(=O)(=O)c3cccc(OC)c3)[C@@H](CO)O2)cc1,16.4%,nt,-3.9%,28.7,1.8%,9.4%
Fc1ccc(-[n+]2nc(Nc3ccccc3)sc2-c2c(Cl)cccc2Cl)cc1,-23.2%,?,?,-93.6*,18.4µM*,?
Cc1cc(F)ccc1N1CCC(N2CCN(CCC(C)C)C(CCO)C2)CC1 (configuration not stated),?,-4.3%,23.1µM*,-66.0*,?,18.4µM*
O=C(Nc1cccc2ccccc12)c1ccc([N+](=O)[O-])o1,13µM*,?,25.9µM*,-97.1*,14.6µM*,?
CCC1Nc2ncnc(N3CCc4ccccc4C3)c2N(Cc2ccc(Br)cc2)C1=O (configuration not stated),?,nt,?,-94.9*,?,?
CC(C)CNC(=O)c1cc(-c2ccco2)on1,5.8%,nt,17.8µM*,-20.1,15.8µM*,3.1%
CCn1ccnc1CNC(=O)c1cc(COc2ccc(F)cc2F)on1,13.1%,3.8%,3.8%,32.3,1.1%,11.1%
CC(=O)ON=C1C=CC(=C(C#N)c2ccccc2)C=C1,5.8µM*,nt,3.26µM*,-111.1*,2.31µM*,7.31µM*
O=C(NCc1ccccc1)c1c[nH]c2ccc(S(=O)(=O)Nc3ccc4c(c3)OCCO4)cc2c1=O,-26.4%,12.6%,-28.8%,-3.6,-24.2%,-27.3%
SMILES,HT1080 IDH1KD tx,uPA surface inh,DT40 TDP1 no CPT,IL-1B inflam inh,DT40 TDP1 CPT,HT1080-NT tox
Cc1ccccc1NC(=O)C(=O)NCC1(c2ccccc2)CCCC1,nt,nt,16.4µM*,nt,?,nt
COc1ccc(-c2nnc(-c3cccnc3)o2)cc1OC,-3.0%,nt,?,-24.0,11.6µM*,2.6%
COc1ccccc1NC(=O)N(Cc1ccco1)Cc1cc2c(C)ccc(C)c2[nH]c1=O,11.6%,-5.2%,-3.1%,4.8,0.6%,15.3%
NS(=O)(=O)c1ccc(CCNC(=O)c2cc(-c3ccc(Br)cc3)nc3ccccc23)cc1,?,-25.4%,8.2µM*,-12.9,9.2µM*,?
O=c1c(/C=N/N2CCOCC2)c(C(F)(F)F)[nH]n1-c1ccccc1,-1.9%,4.0%,-1.8%,-2.2,-5.7%,0.7%
CCN(CC)c1ccc2cc(-c3nc4ccccc4n3C)c(=O)oc2c1,?,-11.0%,1.16µM*,33.5,0.651µM*,?
CCOc1ccc(N/C(C)=C\C(=O)c2ccc3c(c2)OCCO3)cc1,0.8%,1.2%,-1.4%,-10.9,16.7%,11.1%
COCCn1c(C)cc(O)c(C(c2ccccc2F)N2CCN(c3ccccc3)CC2)c1=O (configuration not stated),nt,nt,-19.4%,nt,-20.5%,nt
O=C(Cc1ccc([N+](=O)[O-])cc1)N/N=C/c1ccc([N+](=O)[O-])o1,?,?,9.2µM*,10.9,10.3µM*,?

# Screening data as filed in PubChem BioAssay.
